This is an account of results in PubChem BioAssay (NCI).

This is part of a sample that, as a whole, favours compounds with a hit. Of some 83,000 tested, about 20% had one in any assay.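 Step 1: grow cells in 96-well plates. Step 2: add test compound at a single concentration. Step 3: incubate 48 h. Step 4: record percent growth.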 A number with no mark means an inactive call. The source made the active and inactive calls. Rule for the calls: active = growth percent below 10; inactive = the rest.

What all share (test): NCI-60 one-dose screen, 48 h (100 = growth as untreated, 0 = no growth, -100 = all killed)
Assay [1] deals with SK-MEL-2 melanoma. Conditions: 10 µM unless noted.
The subject of assay [2] is EKVX NSCLC. The settings on record: 10 µM unless noted.
Assay [3] has as its system SN12C renal. Conditions: 10 µM unless noted.
For assay [4], the system named is UO-31 renal. The settings on record: 10 µM unless noted.
Assay [5] deals with TK-10 renal. The settings on record: 10 µM unless noted.
Assay [6] deals with ACHN renal. The settings on record: 10 µM unless noted.
In assay [7] the test system is A498 renal. The settings on record: 10 µM.
Assay [8] relates to HL-60(TB) leukemia. The settings on record: 10 µM unless noted.
Assay [9] deals with CCRF-CEM leukemia. The settings on record: 10 µM unless noted.
Assay [10] has as its system MOLT-4 leukemia. Conditions: 10 µM unless noted.
Assay [11] deals with SR leukemia. Conditions: 10 µM unless noted.
Assay [12] has as its system RPMI-8226 leukemia. Conditions: 10 µM unless noted.
In assay [13] the test system is OVCAR-8 ovarian. The settings on record: 10 µM unless noted.
The test system of assay [14] is OVCAR-5 ovarian. The settings on record: 10 µM unless noted.
Assay [15] relates to OVCAR-4 ovarian. The settings on record: 10 µM unless noted.
Assay [16] has as its system SK-OV-3 ovarian. Conditions: 10 µM unless noted.
The subject of assay [17] is IGROV1 ovarian. Conditions: 10 µM unless noted.
Assay [18] relates to OVCAR-3 ovarian. Conditions: 10 µM unless noted.
Assay [19] deals with HS 578T breast. The settings on record: 10 µM unless noted.

As to `CC1=C(CCCOC(=O)[C@H](N)CC(C)C)C2=C(C)C3(CC3)[C@@](C)(O)C(=O)C2=C1`, the growth was -15.6% (active) in assay [1]; 35.2% in [2]; 29.3% in assay [3]; -42.1% (active) in assay [4]; -19% (active) in [5]; -43% (active) in assay [6]. Moreover, the growth is -74.2% (active) in [7]; 52.3% in assay [8]; 80% in assay [9]; 80% in assay [10]; 95.1% in assay [11]; 90% in assay [12]. Besides, the growth in [13] is 3.99% (active); in assay [14] it was 22.8%; in assay [15], 4.85% (active); in assay [16], -18.1% (active); in assay [17] it was 2.81% (active); in [18], -14% (active). For the same molecule, the growth in [19] was 79%.

`CCCCN1CCCC[C@@H]1C(=O)N[C@H](C(=O)N(C)[C@H](C[C@@H](OC(C)=O)c1nc(C(=O)NC2CCC(C(=O)OC)CC2)cs1)C(C)C)C(C)C` (some centres undefined): the growth in assay [1] was 35.5%; in assay [2] it was 34.8%; in [3] it was 46.3%; in [4] it was 52.8%; in assay [5], 55.6%; in [6], 54.8%. The growth in [7] was 22.3%; in assay [8], -30.4% (active); in assay [9], 5.58% (active); in assay [10] it was 19.2%; in assay [11], 20.4%; in [12], 16.8%. The growth in assay [14] was 57%; in assay [15], 52.2%; in [16] it was 23.9%; in assay [17] it was 39.5%; in [18], -29.5% (active); in [19], 14.5%.

Consider `O=C(O)c1ccc([S-])cc1.[Au+].c1ccc(CN2[CH-]N(Cc3ccccc3)C(c3ccccc3)=C2c2ccccc2)cc1`, for which the growth in assay [1] is -43.2% (active); in assay [2] it was -52.9% (active); in assay [3] it was -67.8% (active); in assay [4] it was -79.4% (active); in assay [5], -61.7% (active); in [6], -65.7% (active). In addition, the growth was -33.8% (active) in [7]; 1.41% (active) in assay [9]; -1.59% (active) in assay [10]; -11% (active) in assay [12]; 1.87% (active) in [13]; -14.2% (active) in assay [14]. Also, the growth in [15] is 38.1%; in assay [16] it was -5% (active); in assay [17], -58.6% (active); in [18], -95.2% (active); in assay [19], 23.2%.

Take `COC(=O)[C@@H](C)C[C@H](Cc1ccc2ccccc2c1)NC(=O)c1csc([C@@H](C[C@H](C(C)C)N(C)C(=O)[C@@H](NC(=O)[C@H]2CCCCN2C)C(C)C)OC(C)=O)n1`: the growth in assay [1] was 57.8%; in assay [2], 46.1%; in assay [3], 33.5%; in assay [4], 23.1%; in assay [5], 28%; in assay [6], 4.23% (active). For the same molecule, the growth in [7] was 21.7%; in assay [8], 9.43% (active); in assay [9] it was 24.2%; in [10], -2.64% (active); in assay [11] it was 6.75% (active); in [12], 23.3%. In addition, the growth in assay [14] is 77.6%; in [15], 53%; in assay [16] it was 56.5%; in [17] it was 22.7%; in assay [18], 55.8%; in assay [19] it was 40.8%.

For the molecule `O=[N+]([O-])c1cc(I)cc([N+](=O)[O-])c1`, the growth in [1] was 96.8%; in assay [2], 99.9%; in assay [3] it was 103%; in [4] it was 108%; in [5], 117%; in [6], 121%. Besides, the growth in assay [7] was 111%; in assay [8] it was 125%; in assay [9], 100%; in assay [10], 97.1%; in assay [11], 104%; in [12], 101%. Also, the growth in [13] was 108%; in assay [14] it was 119%; in assay [15], 79.4%; in [16], 125%; in assay [17] it was 108%; in assay [18] it was 107%. Also, in assay [19], the growth was 122%.

On to `CC[C@H](NC(=O)[C@H]1CCCCN1C)C(=O)N(C)[C@H](C[C@@H](OC(C)=O)c1nc(C(=O)N[C@@H](Cc2ccccc2)C[C@H](C)C(=O)O)cs1)C(C)C`, for which the growth in assay [1] is 36.8%; in assay [2] it was 40.6%; in [3], 17.1%; in assay [4], 41.7%; in assay [5], 69%; in assay [6], 34.4%. In addition, the growth in [7] is -8.18% (active); in [8], -21.5% (active); in assay [9] it was 1.98% (active); in assay [10] it was 10.2%; in assay [11], 6.46% (active); in [12], 15.5%. In addition, the growth is 9.15% (active) in [13]; 37.5% in [14]; 43.5% in [15]; 25.8% in [16]; -6.57% (active) in [18]; 11.4% in assay [19].

Consider `Cc1cc(NC(=O)NCc2ccc(N3C(N)=NC(N)=NC3(C)C)cc2)ccc1S(=O)(=O)F`, for which the growth is 34.4% in assay [1]; 53.5% in [2]; 33.6% in assay [3]; 80.1% in assay [4]; 45.7% in assay [5]; 89.2% in assay [6]. Besides, the growth is 77.7% in [7]; 24.7% in [8]; 55.4% in assay [9]; 42% in assay [10]; 4.98% (active) in [11]; -4.46% (active) in assay [13]. The growth in assay [14] is 10.8%; in [15] it was 39.2%; in assay [16], 64.9%; in assay [17] it was -51.3% (active); in assay [18] it was 67.6%; in [19] it was 68.6%.

On to `N#CCCNc1ccccc1`, for which the growth was 112% in assay [1]; 98% in assay [2]; 111% in [3]; 93.6% in assay [4]; 115% in [5]; 101% in assay [6]. Moreover, the growth in [8] was -10.8% (active); in assay [9], 80.6%; in [10], 79.3%; in assay [11], 77.1%; in assay [12], 95.2%; in assay [13], 114%. Besides, the growth in [14] is 104%; in assay [15], 105%; in [16], 121%; in [17], 119%; in assay [18], 106%.
